# GRP78 ERSR act – inducers of ER stress response in human glioma cells. U87-MG GRP78 promoter luciferase reporter, 16 h. Potency, µM, for the others: at the top dose activation, hits mostly activators. 0.02% of 420,000 active; note: series mostly up to about 76 µM; % of control where 0% means no effect; nearly all actives have a fitted effect of over 35% in size
#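 Stably transfected U87-MG human glioma cells carrying a GRP78-based luminescent sensor were seeded at 1000 cells/well, pin-dosed with compounds and incubated 16 h. Luciferase reagent was then added, and end-point luminescence was read after 10 min at room temperature.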
# Chronic BCR inh – blocks chronic active B-cell receptor signaling. ABC-DLBCL IkBa-CBG/CBR reporter, luminescence ratio, 4 h. Potency, µM (highest dose often 46.1 µM), inactives show at the top dose activity change, negative = inhibition, most hits filed as inhibitors. 0.05% of 340,000 active. AID 493014; active = well fitted inhibition curve with a large enough effect in the signal ratio, with a control signal flat, not every such curve was filed as active; inconclusive = small, poorly fitted or top-dose-only effect, or effect the other way, or a change in a side signal; the % refers to the signal ratio;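 note: plate controls were basal doxycycline-induced cells for no effect and cells given 10 µM MG132 for full effect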
#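 TMD8 human ABC-DLBCL cells with doxycycline-inducible IκBα–green luciferase fusion and unfused red luciferase, in 0.5% FBS medium; compounds up to 46 uM, 4 h at 37C. Green/red luminescence ratio, filter-overlap corrected, fitted to concentration-response curves.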
# ALOX12 inh – inhibitors of human 12S-lipoxygenase ALOX12; AID 1671190; Potency, µM (highest dose often 108 µM), without a hit: top-dose activity change, negative = inhibition, usual class: inhibitors; P18054; 1.1% of 580,000 active; purified 12hLO, xylenol orange hydroperoxide absorbance; note: % is set by controls: 0 for no effect and ±100 for the full control effect
# Target sequence (P18054 whole entry, looked up): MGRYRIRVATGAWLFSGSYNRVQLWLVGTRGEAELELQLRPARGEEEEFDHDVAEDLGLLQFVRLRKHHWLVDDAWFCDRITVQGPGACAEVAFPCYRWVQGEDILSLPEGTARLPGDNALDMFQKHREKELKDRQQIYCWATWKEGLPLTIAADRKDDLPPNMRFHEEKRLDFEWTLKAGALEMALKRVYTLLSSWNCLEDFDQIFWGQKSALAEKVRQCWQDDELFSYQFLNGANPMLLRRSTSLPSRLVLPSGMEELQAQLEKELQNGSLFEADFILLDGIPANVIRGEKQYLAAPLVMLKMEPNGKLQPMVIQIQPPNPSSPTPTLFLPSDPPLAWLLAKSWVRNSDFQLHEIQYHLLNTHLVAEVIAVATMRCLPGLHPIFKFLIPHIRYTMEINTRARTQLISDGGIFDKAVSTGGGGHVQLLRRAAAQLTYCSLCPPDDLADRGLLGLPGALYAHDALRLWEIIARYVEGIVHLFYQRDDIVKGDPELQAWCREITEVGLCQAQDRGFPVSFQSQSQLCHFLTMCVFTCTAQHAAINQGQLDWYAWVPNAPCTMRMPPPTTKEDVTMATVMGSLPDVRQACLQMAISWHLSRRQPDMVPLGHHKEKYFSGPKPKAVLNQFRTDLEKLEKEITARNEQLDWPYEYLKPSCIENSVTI
#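 Purified human 12hLO (150 nM final) in 25 mM Hepes, 0.01% Triton X-100, pH 7.0 was preincubated 15 min at room temperature with compound. Then 40 uM arachidonic acid was added, 30 min. Hydroperoxide was read by Fe-XO absorbance ratio 573/405 nm.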
# Apoferritin bind – candidate novel general anesthetic via apoferritin binding; P02791; apoferritin/1-aminoanthracene competitive binding, fluorescence; Potency, µM (doses to about 77.5 µM), without a hit: at the highest dose activity change, negative = displacement, hits mostly inhibitors; 0.074% of 350,000 active; note: % is set by controls: 0 for no effect and ±100 for the full control effect; nearly all actives have a fitted effect of over 20% in size
#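 Read-out: endpoint 1-AMA fluorescence, excitation 380 nm and emission 535 nm, after compounds sit 10 min at room temperature with 10 uM horse-spleen apoferritin in 50% saturated 1-AMA/PBS. Values come from four-parameter Hill fits.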
# The depositor's hits bear a star; u = inconclusive; x = no result shown; ! = not active in a repeat; [ ] = another dose, or the depositor's remark. This is a sample that favours compounds with a hit; in the whole collection about 1.1% have one here. Unless noted, calls come from the whole dose curve; as a rule, active = well fitted curve in the direction sought with a large enough effect; inconclusive = small, poorly fitted or top-dose-only effect, or another doubt; inactive = no such curve, though single readings can be large; an effect the other way counts as inactive or inconclusive. Potency is the fitted concentration of half-maximal effect.
SMILES,GRP78 ERSR act,Chronic BCR inh,ALOX12 inh,Apoferritin bind
Cc1cc(=O)n(CCCO)c(O)c1C#N,-4%,-1%,u,-7%
CN(C)/C=C/C(=O)c1ccc(Cl)cc1,2%,14%,16µM*,u
O=C(CC1C(=O)NCCN1Cc1ccc(F)cc1)NC1CCCCCCC1 (configuration not stated),-4%,3%,14%,16µM*
Cc1ccc(/C=C2\S/C(=N/S(=O)(=O)c3cccs3)NC2=O)cc1,6%,-1%,28µM*,-3%
O=C1CCCc2c1cc(C(=O)NC1CCCCC1)c(=O)n2-c1ccc(C(F)(F)F)cc1,x,x,-21%,x
COc1ccc(-c2ocnc2C(=O)Nc2ccc(Cl)cc2)cc1OC,x,x,1%,x
Cc1ccc(Nc2nc3ccccc3c3nnc(C)n23)cc1Cl,0%,x,-2%,-10%
CCCCC1Cc2[nH]c(=S)[nH]c(=O)c2C(C(C)C)O1 (configuration not stated),x,x,0%,x
CCC(C(=O)Nc1cccc(C(C)=O)c1)n1c(=O)c(-c2ccccc2NC(C)=O)nc2ccccc21 (configuration not stated),x,x,0%,x
COc1ccc(-c2nc3cc(NC(=O)CC(C)C)ccc3o2)cc1OC,x,x,31%,x
O=C(c1cccs1)N1CCC2(CC1)NCCc1c2[nH]c2ccccc12,x,x,6%,x
CN(C)c1nccc(N(Cc2ccccc2)Cc2ccccc2)c1C#N,13%,u,3.2µM*,180%
CNc1nc(-c2cccc(NS(C)(=O)=O)c2)nc2ccccc12,0%,x,u,x
C/C(=N\NC(=O)C(=O)Nc1ccc(C)c(Cl)c1)c1ccncc1,-5%,-4%,8%,5%
O=C(COC(=O)c1ccc(S(=O)(=O)NCc2ccco2)cc1)NC1CCCCCC1,-3%,u,-3%,35µM*
COc1ccc(-c2cc(C(=O)N3CCOCC3)c3ccccc3n2)cc1OC,-3%,-19%,u,x
Cc1ccc(CNC(=O)c2c(Nc3ccccc3C)sc(C(=O)c3ccc(F)cc3)c2N)cc1,10%,22µM*,u,-17%
COC(=O)C1=C(C)N(Cc2ccccc2)C(=S)N[C@H]1c1ccc(Br)cc1,-5%,u,45µM*,-21%
Cc1nn(-c2nc3ccccc3o2)c2c1C(c1ccc(C(F)(F)F)cc1)CC(=O)N2 (configuration not stated),x,x,158%,x
O=C(O)/C=C/C(=O)Nc1ccc(N2CCOCC2)cc1,x,x,32µM*,x
Cc1occc(=O)c1OCc1noc(C(=O)NCc2ccccc2Cl)n1,x,x,3%,x
CCCCCCOC(=O)c1ccccc1,x,x,3%[176 µM],x
CCN1CCN(c2oc(-c3cccc(Cl)c3)nc2C#N)CC1,x,x,-29%,x
NNc1cc(Cl)c(Cl)cc1[N+](=O)[O-],x,x,99%,x
COc1ccc(NC(=S)Nc2ccc(OCc3ccccc3)cc2)c(OC)c1,-3%,-8%,35µM*,6%
SMILES,GRP78 ERSR act,Chronic BCR inh,ALOX12 inh,Apoferritin bind
O=C(CSC1CCCCC1)c1ccc(O)cc1O,x,x,45µM*,x
Cc1ccc(C)c(NC(=S)NCCSc2ccc(Cl)cc2)c1,-4%,u,28µM*,-13%
OCCOCCn1c(-c2ccccc2)nc(=S)c2c1CCCC2,-2%,2%,40µM*,-8%
CC(O)CNCCCOc1ccc(C(C)(C)c2ccccc2)cc1 (configuration not stated),x,x,4.5µM*,x
O=S(c1cc(Cl)cc(Cl)c1O)c1cc(Cl)cc(Cl)c1O,u,x,28µM*,x
CCCC(NC(=O)c1ccc(Cl)nc1)c1ccccc1 (configuration not stated),x,x,-31%,x
CCOC(=O)c1sc(NCCCOC)nc1C(F)(F)F,x,x,9%,x
Nn1c(SCC(=O)Nc2cccc(F)c2)nnc1C1CCCCC1,-3%,7%,-13%,8.9µM*
CN1C[C@H](NC(=O)NC2(c3ccccc3)CCOCC2)CCC[C@@H](C(=O)NCc2cc(F)cc(F)c2)CC1=O,x,x,22µM*,x
COCCSc1ccccc1C(=O)Nc1ccc2c(c1)OCO2,-4%,-3%,-16%,-8%
COc1ccc(CNC(=O)CSc2nc3ccccc3nc2N2CCCCC2)cc1,x,x,66%,x
COc1ccc(CN2CCN(C/C=C/c3ccccc3)CC2)c(OC)c1OC,x,x,0.56µM*,x
Cc1ccccc1C1C=C(c2ccccc2)OC(c2ccccc2)=C1C=O (configuration not stated),x,x,5.6µM*,x
O=C(NC(=S)Nn1cnnc1)c1ccc(F)cc1Cl,-2%,9%,16µM*,-5%
O=C(Cn1ccc(=O)[nH]c1=O)Nc1cccc2cccnc12,x,x,63%,x
CC1CCN(CCOc2ccc(Cl)c(Cl)c2)CC1,1%,u,u,0%
CCCCCCCCC(=O)N/N=C/c1ccccn1,-1%,0%,26%,13µM*
Cc1ccc(S(=O)(=O)N2[C@@H](c3ccc(Cl)c(Cl)c3)C(C(=O)O)=C[C@H]2CC2CCCC2)cc1,-1%,-3%,28µM*,x
O=C(CNC(=O)c1ccc2c(c1)OCCO2)N/N=C/c1ccc(Cl)cc1,0%,u,5%,u
CC(=O)c1ccn(S(=O)(=O)c2ccccc2)c1,3%,-1%,31%,-10%
Cc1nc2ccccc2c(C)c1CC(=O)NCCc1ccccc1F,x,x,18µM*,x
O=C(NC(=S)Nc1ccc(S(=O)(=O)N2CCCCC2)cc1)c1ccccc1,-5%,-14%,13µM*,-21%
CC(=O)OCC1=C(C(=O)O)N2C(=O)C(NC(=O)CCn3nc(C)c(Cl)c3C)C2SC1 (configuration not stated),-1%,2%,-27%,-1%
CC(Cc1cccs1)NC(=S)Nc1ccc(Cl)c(Cl)c1 (configuration not stated),-2%,u,32µM*,-2%
N#C/C(=C\c1ccc(-c2ccc(Cl)cc2Cl)o1)c1nc2ccccc2[nH]1,x,x,11µM*,x
N#C/C(=C\c1ccc(-c2ccc(F)cc2F)o1)c1nc2ccccc2[nH]1,6%,x,-17%,-1%
Cc1ccc(CN2CCC(CNC(=O)Nc3cn(CC(C)C)c(=O)c4ccccc34)C2)cc1 (configuration not stated),x,x,45µM*,x
CSc1ccc(CNc2ncc(-c3cccc([N+](=O)[O-])c3)n2C)cc1,0%,1%,0.71µM*,u
CC(OC(=O)c1csc(NCc2ccccc2)n1)C(=O)N1CCNC1=O (configuration not stated),x,x,-3%,x
